Assay outcomes deposited in PubChem by Sanford-Burnham Center for Chemical Genomics.
TROY signal inh – inhibitors of TROY-driven NF-kB signaling, primary screen, Q293 LMP1-TROYcd cells, NF-kB luciferase, uHTS; actives 0.98% (n = 360,000); inhibition, % at 10 µM; Q293 LMP1-TROYcd NF-kB luciferase reporter, 4 h;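 active means compounds whose plate-normalised and pattern-corrected inhibition of the luciferase reporter signal at the single screening dose is 50% or more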
TWEAK Fn14 block – inhibitors of TWEAK-Fn14 signaling, primary screen, luciferase reporter cells, uHTS; inhibition, % at 10 µM; actives 2% (n = 360,000); TWEAK-stimulated Fn14 reporter cells, luciferase luminescence, 8 h; AID 1159606, 2016; in the data active means inhibition above about 50%
Peg3 promoter – Peg3 promoter-driven luciferase inhibitors, primary screen, cell-based, HeLa, luciferase luminescence; actives 1.7% (n = 360,000); inhibition, % at 20 µM; HeLa PEG-Prom luciferase reporter, overnight;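 active means inhibition of at least 50% at 20 µM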
HIF-2a block – HIF-2a reporter inhibitors, primary screen, luminescence, 786-0 RCC cells; 786-0 RCC cells HIF-2a reporter, luciferase luminescence, overnight; inhibition, % at 18.8 µM; actives 0.72% (n = 360,000); AID 624352, 2012;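 active means inhibition of the luminescence signal of 40% or more relative to plate controls, in a single-dose primary screen at 18.75 µM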
KKLEB tox – cytotoxicity in KKLEB CF airway cells, primary screen, cytotoxicity control for CF NF-kB inhibitor project, cell-based, uHTS, fluorescence assay plates; KKLEB CF airway cells viability, ATPlite luminescence, overnight; active compounds read low; cells stimulated with P. aeruginosa culture filtrate; activity change (cytotoxicity), % at 5 µM; actives 0.36% (n = 360,000);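 active means corrected activity change at or below -50% at 5 µM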
CF NFkB block – inhibitors of PAF-induced NF-kB signaling, primary screen, cell-based, GFP fluorescence, uHTS; inhibition, % at 5 µM; KKLEB NF-kB-GFP reporter, GFP fluorescence overnight; AID 588850, 2011; actives 0.86% (n = 360,000);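 active means at least 50% inhibition at 5 µM, scaled per plate between neutral and stimulator controls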;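 further: PAF is a Pseudomonas aeruginosa culture filtrate used as stimulus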
Of the large screens only hits and unclear results are named; the others gave an inactive call. The list is not random: actives were taken first. Their share in the collection is about 4%.

CN(C)c1ccc(N=Nc2ccccc2Br)cc1	TWEAK Fn14 block 77
COc1ncnc2c1oc1nc(CC(C)C)c3c(c12)CCCC3	none
C=CCOC(=O)C1=C(C)N(C)C(=O)NC1c1cc2c(cc1Br)OCO2 (stereo not given)	TROY signal inh 82, TWEAK Fn14 block 90, Peg3 promoter 67
COc1cc(C)c(C(=O)CC(=O)c2c(C)cc(OC)cc2C)c(C)c1	Peg3 promoter 50
C(=Cc1nc2ccccc2o1)c1ccc2c(c1)OCO2	TROY signal inh 58, TWEAK Fn14 block 86
CC(OC(=O)c1cccc(-n2cnnn2)c1)C(=O)Nc1ccc(F)cc1Cl (stereo not given)	none
COc1ccc(C(=O)Nc2ccc3[nH]c(-c4cccc(OC)c4)cc(=O)c3c2)cc1	CF NFkB block 50
C=CCC[C@H](Cc1ccc(F)cc1)C(=O)OC[C@@H](Cc1c[nH]c2ccccc12)NC(=O)[C@@H](CC=C)CC(=O)N[C@@H](CO)Cc1ccccc1	none
COc1ccc(-c2csc(NC(=O)c3ccccc3NS(=O)(=O)c3ccc(C)cc3)n2)cc1	TROY signal inh 70, TWEAK Fn14 block 93, Peg3 promoter 55, KKLEB tox -52, CF NFkB block 57
COc1cc(/C=C/C(=O)NCCn2c(C)cc3ccccc32)cc(OC)c1OC	none
Oc1ccc(-c2cnns2)c(O)c1	TWEAK Fn14 block 63
CCN(CC)CCN(C(=O)CN1C(=O)CCC1=O)c1nc2cc3c(cc2s1)OCO3	none
COc1ccc(OC)c(S(=O)(=O)Nc2cc3c4c(c2)C(C)C(=O)N4CCC3)c1 (stereo not given)	TROY signal inh 57
COc1ccc(N/N=C(\C#N)C(=N)SCc2ccccc2)cc1	TROY signal inh 52, TWEAK Fn14 block 77, CF NFkB block 78
Cc1ccc(OCC(=O)Nc2ccc3c(c2)OCCO3)cc1C	TWEAK Fn14 block 54
COc1ccc(Br)cc1C(=O)Nc1ccc(C(=O)NCC(C)C)cc1	none
CCN1CCN(c2ncnc3c2cnn3-c2ccccc2)CC1	none
CCOc1ccc(NC(=O)CCN2CCN(S(=O)(=O)c3cc(Cl)ccc3OC)CC2)cc1	none
COc1cnn(-c2ccccc2)c(=O)c1N(C)C	TROY signal inh 54.1
Cc1c(C(=O)N(C)CCCCN2CCOCC2)oc2c(F)cccc12	none
Cn1c(C(=O)NC2CC2)cc2c(=O)n(C)c3ccccc3c21	none
CCOC(=O)N1CCN(C(=O)C2CCC(CNS(=O)(=O)c3ccc(Cl)cc3)CC2)CC1 (stereo not given)	TWEAK Fn14 block 51 (no result: TROY signal inh)
CC1CCc2nc(NC(=O)CSc3nc4ccccc4o3)sc2C1 (stereo not given)	TROY signal inh 86.1, TWEAK Fn14 block 93.0
CCN1CCN(Cc2ccc(NC(=O)c3ccc(C)c(NC(=O)c4cncc(-c5cccs5)c4)c3)cc2C(F)(F)F)CC1	Peg3 promoter 99.4, HIF-2a block 48.4, KKLEB tox -85.3, CF NFkB block 80.1
CC(=O)Nc1cccc(-c2csc(Nc3ccccn3)n2)c1	TWEAK Fn14 block 57.9
C=C1CCC[C@]2(C)C[C@H]3OC(=O)C(CNC(C)CC)[C@H]3CC12 (stereo not given in full)	none
COC(=O)c1c(NC(=S)NN2CCN(C)CC2)sc2c1CCC(C)C2 (stereo not given)	Peg3 promoter 107
CC1CCCN(c2ncnc3c2cnn3-c2ccccc2)C1 (stereo not given)	TROY signal inh 80, TWEAK Fn14 block 92, KKLEB tox -54
COC(=O)c1cc(NC(=O)CN(c2ccccc2OC)S(=O)(=O)c2ccccc2)ccc1Cl	TWEAK Fn14 block 53
CCn1c(SCC(=O)c2cc(OC)ccc2OC)nnc1-c1ccncc1	Peg3 promoter 70
COc1cc(/C=C(/C#N)c2nc3ccccc3[nH]2)ccc1OCC(=O)Nc1ccccc1C	Peg3 promoter 103.5
COc1ccc(-c2nc3nc(C)c(Cc4ccccc4)c(=O)n3[nH]2)cc1	none
CC(=O)c1ccc(N(C(=O)CNC(=O)c2cccs2)C(C(=O)NCC2CCCO2)c2ccccc2)cc1 (stereo not given)	Peg3 promoter 94
CCOc1ccc(CNC(=O)CCC(=O)n2nc(C)c3ccccc32)cc1	none
Cn1c(=O)c(C(=O)Nc2ccccn2)c(O)c2ccccc21	TWEAK Fn14 block 56
CCn1nnc2cc(C(=O)N(CCOC)CC(=O)Nc3cccc(C)c3C)ccc21	none
CC(=O)c1ccc(NC(=O)CCCC(=O)c2ccccc2)cc1	none
CC(=O)c1cccc(NC(=O)c2cccc3c(-c4cnn(C)c4)coc23)c1	Peg3 promoter 58
Cc1cc(C(=O)Nc2ccc(Cl)cc2)c(C)n1Cc1cccs1	TROY signal inh 51, TWEAK Fn14 block 60
Cc1cc(C(=O)COC(=O)c2cccc(S(=O)(=O)N(C)C)c2)c(C)n1CC1CCCO1 (stereo not given)	none
O=C(Nc1nc(-c2ccc(S(=O)(=O)N3CCCCCC3)cc2)cs1)c1ccccc1	TWEAK Fn14 block 70
Cc1cc(S(=O)(=O)N2CCCOC2CNC(=O)C(=O)NCCc2ccco2)ccc1F (stereo not given)	none
O=C(NCCn1cc(SCc2ccccc2F)c2ccccc21)c1c(F)cccc1F	TWEAK Fn14 block 62
COc1ccc(-n2c(=S)[nH]c3cc(C(=O)Nc4ccc(OC)c(OC)c4)ccc3c2=O)cc1	KKLEB tox -70
CC1=NN(C(=O)COc2cc(C)ccc2C(C)C)C(O)(c2ccccc2)C1 (stereo not given)	none
COC(=O)c1ccc(CN2C(=O)NC3(CCCCC3C)C2=O)o1 (stereo not given)	TWEAK Fn14 block 52.8 (no result: TROY signal inh)
Cc1ccc2nsnc2c1NC(=O)c1ccc(-c2cc(Cl)ccc2Cl)o1	Peg3 promoter 101
Cc1cnc(NC(=O)CCNC(=O)c2ccccc2Cl)s1	none
CCOc1ccc(/C(=N\O)C(C)NO)cc1 (stereo not given)	none
COc1cc(NC(=O)c2cccc3c(-c4cccnc4)coc23)cc(OC)c1OC	TROY signal inh 68, TWEAK Fn14 block 80, Peg3 promoter 99
Cc1ccc(OCc2nn3c(-c4ccco4)nnc3s2)cc1	none
Cn1c(=O)c2c(ncn2CC(O)CNc2cccc(Cl)c2)n(C)c1=O (stereo not given)	none
COc1cccc(CN2C(=O)[C@@H]3Cc4c([nH]c5ccccc45)C(C)(C)N3C2=O)c1	none
CCOc1ccc(C(NC(=O)CC)c2c(O)ccc3ccccc23)cc1 (stereo not given)	none
CC#CCN1c2ccccc2[C@]23C[C@@H](C(=O)OC)N(C(=O)C4CCC4)C2=NC(C(=O)OC)=C(C(=O)OC)[C@H]13	Peg3 promoter 74.7
C[C@H](CO)N1C[C@H](C)[C@@H](CN(C)S(=O)(=O)c2ccc3ccccc3c2)OCc2cn(nn2)CCCC1=O	none
NC(=O)c1cccc(-c2cnc3c(Nc4cccc(OC(F)(F)C(F)F)c4)nccn23)c1	TWEAK Fn14 block 72
COc1ccc(NC(=O)O[C@@H](C)[C@@H]2CN3CCc4c([nH]c5ccc(-c6ccc(OC)cc6)cc45)[C@@H]3C[C@@H]2N(C)C(=O)Nc2ccc(OC)cc2)cc1	none
CCN(CC)CCN1C(=O)c2ccccc2NC1c1ccc(N(C)C)cc1 (stereo not given)	TWEAK Fn14 block 68
CCN(CC)Cc1cc(Nc2c3ccccc3nc3c4ccccc4n(C)c23)cc(CN(CC)CC)c1O	Peg3 promoter 102.0
O=c1[nH]c(-c2cccnc2)nc2sc(-c3ccccc3)cc12	none
CC1CCN(C2=NC(=O)/C(=C/c3cn(-c4ccccc4)nc3-c3cccc(S(=O)(=O)N(C)C)c3)S2)CC1	TWEAK Fn14 block 76 (no result: TROY signal inh)
